Consider nine compounds from PubChem BioAssay (NCATS).

Assay [1] in a line: Cell Viability - LYMP2-020 (AID 986).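 Further: series mostly up to about 92 µM; cells exposed to compound for 24 h at 37 °C; plate controls were DMSO only for no effect and tetraoctylammonium bromide at 92 µM for full effect; nearly all actives have a fitted effect of over 55% in size.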 Put shortly: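 Seed 2500 cells per well and incubate 5 hr at 37 C. Add compounds at a concentration series and incubate 24 hr at 37 C. Add CellTiter-Glo, wait 30 min at RT, read luminescence, and fit a Hill curve for AC50.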
Assay [2] is described as follows: Cell Viability - LYMP2-022 (AID 987).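 Further: 0% = DMSO alone and full effect = tetraoctylammonium bromide at 92 µM; nearly all actives have a fitted effect of over 55% in size.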 Put shortly: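 Cells were seeded at 2500 per well, rested 5 hr at 37 C, and treated with titrated compounds for 24 hr at 37 C. Cellular ATP was then quantified by luciferase luminescence, and AC50 values were derived from Hill-modelled concentration-response curves.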
A short description of assay [3]: Cell Viability - LYMP2-024 (AID 988).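 Further: plate controls were DMSO only for no effect and 92 µM tetraoctylammonium bromide for full effect; nearly all actives have a fitted effect of over 60% in size.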 In short, it runs like this: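 qHTS cytotoxicity, human lymphoblastoid line, complete medium; 24 h cpd treatment, 37 C; CellTiter-Glo ATP luminescence readout; tetraoctylammonium bromide positive control; AC50 via Hill fit.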
A short description of assay [4]: Cell Viability - LYMP2-026 (AID 989).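 Further: cells exposed to compound for 24 h at 37 °C; on the % scale 0 is the no-effect control and ±100 the full control effect; nearly all actives have a fitted effect of over 50% in size.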 In short, it runs like this:
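Cells are seeded at 2500 per well and held 5 hr at 37 C. Compounds are added in concentration series for 24 hr, then CellTiter-Glo reagent is applied and luminescence read.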

Assay [5] in a line: Cell Viability - LYMP1-002 - Assay at 24 hr (AID 993). Further: on the % scale 0 is the no-effect control and ±100 the full control effect. In short, it runs like this: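 Acute toxicity is measured as concentration-dependent loss of cellular ATP in a human lymphoblastoid line (Coriell LYMP1-002) after 24 h treatment in complete medium. ATP is quantified by luciferase luminescence and AC50 derived by Hill modelling.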
Assay [6] in a line: Cell Viability - LYMP1-002 - Assay at 40 hr (AID 994).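 Further: 0% = DMSO only and full inhibition = 92 µM tetraoctylammonium bromide; nearly all actives have a fitted effect of over 60% in size.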 In short, it runs like this:
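Cells are plated at 2500 per well and rested 5 hr at 37 C. Compounds are added and incubated 40 hr at 37 C. CellTiter-Glo reagent is added for 30 min at room temperature before luminescence is read.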

The nature of assay [7]: qHTS Assay for Identification of Small Molecule Inducers of Hypoxia Response (AID 2120; active means well fitted curve in the direction sought with a large enough effect in the signal ratio, with a control signal flat, not every such curve was filed as active; the % refers to the signal ratio; further: 0% is about no effect). In short, it runs like this:
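Cell-based qHTS for reporter induction: hypoxia response element controlled beta-lactamase in ME-180 cells. Compounds incubated 17 h at 37 degrees C; activity from blue/green (460/530 nm) ratio, inducers ranked by AC50.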

Assay [8] concerns the target Estrogen receptor (Homo sapiens) (UniProt P03372). Put plainly: qHTS assay for small molecule antagonists of estrogen receptor alpha signaling (AID 588513; active means well fitted curve in the direction sought with a large enough effect in the signal ratio, with a control signal flat, not every such curve was filed as active; the % refers to the signal ratio; further: on the % scale 0 is the no-effect control and ±100 the full control effect). In short, it runs like this:
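Beta-lactamase reporter, antagonist mode, HEK 293 GripTite cells; 0.5nM E2 stimulus, 18 h, 37 C; CCF4 dye 2 h RT; fluorescence. IC50 and efficacy from Hill fits, normalized to E2 and DMSO.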
(In general: In qHTS, concentration-response curves come from the screen itself.)

Assay [9] shares this target. In words: qHTS assay for small molecule agonists of estrogen receptor alpha signaling (AID 588514; calls by dose curve;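 further: 0% = vehicle only and 100% = reference agonist; nearly all actives have a fitted effect of over 70% in size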). In short, it runs like this:
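Efficacy is expressed against 20 nM 17-beta-estradiol (100%) and DMSO basal (0%); EC50 from Hill equation. Assay: beta-lactamase reporter in ER-alpha-UAS-bla HEK 293 cells, 18 h compound incubation, CCF4 detection.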

For assay [10], the target named is Bile acid receptor (Homo sapiens) (UniProt Q96RI1). Put plainly: qHTS assay for small molecule antagonists of farnesoid X receptor signaling (AID 588526; calls by dose curve; further: on the % scale 0 is the no-effect control and ±100 the full control effect). In short, it runs like this:
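Concentration-response titrations were fitted to the Hill equation for half-maximal inhibition and maximal response, with data normalised to 50 uM chenodeoxycholic acid and DMSO control wells. Cells: FXR-UAS-bla HEK293T, dialyzed FBS.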

Assay [11] in a line: qHTS assay for small molecule antagonists of peroxisome proliferator-activated receptor delta signaling (AID 588535; active means well fitted inhibition curve with a large enough effect in the signal ratio, with a control signal flat, not every such curve was filed as active; the % refers to the signal ratio;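 on max response: cells co-treated with a PPAR-delta agonist as stimulator during compound exposure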). The note with it: HEK293T PPARd-UAS-bla, beta-lactamase FRET ratio, 18 h; 460 nm channel. Put shortly: (§1)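 Inhibition of PPAR-delta response element-driven beta-lactamase expression is measured in HEK293T cells exposed to a compound titration series for 18 hrs at 37 C. Half-maximal inhibition comes from Hill equation fitting.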

The target in assay [12] is Peroxisome proliferator-activated receptor delta (Homo sapiens) (UniProt Q03181). Described as above. In short, it runs like this:
as §1

Assay [13] concerns the target Vitamin D3 receptor (Homo sapiens) (UniProt P11473). Put plainly: qHTS assay for small molecule antagonists of vitamin D receptor signaling (AID 588541; calls by dose curve;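 further: receptor activated by calcitriol during compound treatment; series mostly up to about 77 µM; on the % scale 0 is the no-effect control and ±100 the full control effect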). In short, it runs like this:
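VDR-UAS-bla HEK293T cells (2000/well, 2% charcoal-stripped FBS) were treated with titrated compounds plus 1-alpha,25-dihydroxyvitamin D3 (50 nM or 3 nM final) for 16 h at 37 C. CCF4 beta-lactamase fluorescence was read; Hill fits gave IC50.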

Assay [14] shares this target. Put plainly: qHTS assay for small molecule agonists of vitamin D receptor signaling (AID 588543; calls by dose curve;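 further: 0% = DMSO basal and 100% = reference agonist control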). In short, it runs like this:
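β-lactamase reporter, VDR-UAS-bla HEK293T, agonist mode. Cells plated 5 h at 37 °C, compound titration 16 h at 37 °C, CCF4 dye 2 h RT, ratio 460/530 nm. Hill fit → EC50, efficacy vs 50 nM 1α,25-(OH)2D3.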

Assay [15] addresses Glucocorticoid receptor (Homo sapiens) (UniProt P04150). Put plainly: qHTS assay for small molecule agonists of glucocorticoid receptor signaling (AID 588532; active means well fitted curve in the direction sought with a large enough effect in the signal ratio, with a control signal flat; the % refers to the signal ratio;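 further: 100% = dexamethasone at 0.1 µM and 0% = DMSO only wells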). The note with it: HeLa MMTV-bla, beta-lactamase ratio, agonist, 18 h; stronger effect = higher value; percent of dexamethasone control, DMSO zero. In short, it runs like this: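 Titration series, up to 92 uM, applied to GRE-bla HeLa cells for 18 h at 37 C. Detection by CCF4 FRET substrate after 2 h at RT.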

For assay [16] the target is unchanged. In words: qHTS assay for small molecule antagonists of glucocorticoid receptor signaling (AID 588533; active means well fitted inhibition curve with a large enough effect in the signal ratio, with a control signal flat, not every such curve was filed as active; the % refers to the signal ratio). In short, it runs like this:
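Antagonist-mode qHTS: compound titrations added to GRE-bla HeLa cells, then dexamethasone 2 nM final; 18 h, 37 C. CCF4 FRET fluorescence normalized to dexamethasone and DMSO; IC50 from Hill fit.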

Assay [17] has as its target Peroxisome proliferator-activated receptor gamma (Homo sapiens) (UniProt P37231). Put plainly: qHTS assay for small molecule agonists of peroxisome proliferator-activated receptor gamma signaling (AID 588536; active means well fitted curve in the direction sought with a large enough effect in the signal ratio, with a control signal flat, not every such curve was filed as active; the % refers to the signal ratio;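 further: 0% = DMSO basal wells and 100% = rosiglitazone at 2 µM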). In short, it runs like this: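 Beta-lactamase reporter read-out: CCF4 fluorescence (ex 405, em 460/530 nm) after 2 h at RT. HEK293 GeneBLAzer cells were treated for 16 h at 37 C. Hill fits gave EC50 and efficacy versus 2 uM rosiglitazone (100%) and DMSO (0%).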

Assay [18] has the same target. Put plainly: qHTS assay for small molecule antagonists of peroxisome proliferator-activated receptor gamma signaling (AID 588537; active means well fitted inhibition curve with a large enough effect in the signal ratio, with a control signal flat, not every such curve was filed as active; the % refers to the signal ratio;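 further: reporter cells co-stimulated with 50 nM rosiglitazone agonist during compound treatment; % of control where 0% means no effect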). Put shortly: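 Compounds are tested as concentration series for inhibition of rosiglitazone-driven (50 nM) reporter expression in GeneBLAzer PPAR-gamma-UAS-bla HEK293 cells. After 16 h at 37 C, CCF4 substrate is added for 2 h at room temperature and blue/green fluorescence is measured.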

SMILES strings stand for the structures. Several values for one entry are separate records, joined by “and”; a condition that tells them apart may be missing. Equal values may be shown once. Results filed as inconclusive are left out. Activity calls are given as the source filed them. Unless noted, the call rests on the fitted dose curve; in most records, active means well fitted cell-killing curve with a large enough effect; inconclusive means small, poorly fitted or top-dose-only effect; inactive means flat fitted curve, though single readings scatter.

Chain of Peroxisome proliferator-activated receptor delta (Homo sapiens) (Q03181 whole entry, looked up): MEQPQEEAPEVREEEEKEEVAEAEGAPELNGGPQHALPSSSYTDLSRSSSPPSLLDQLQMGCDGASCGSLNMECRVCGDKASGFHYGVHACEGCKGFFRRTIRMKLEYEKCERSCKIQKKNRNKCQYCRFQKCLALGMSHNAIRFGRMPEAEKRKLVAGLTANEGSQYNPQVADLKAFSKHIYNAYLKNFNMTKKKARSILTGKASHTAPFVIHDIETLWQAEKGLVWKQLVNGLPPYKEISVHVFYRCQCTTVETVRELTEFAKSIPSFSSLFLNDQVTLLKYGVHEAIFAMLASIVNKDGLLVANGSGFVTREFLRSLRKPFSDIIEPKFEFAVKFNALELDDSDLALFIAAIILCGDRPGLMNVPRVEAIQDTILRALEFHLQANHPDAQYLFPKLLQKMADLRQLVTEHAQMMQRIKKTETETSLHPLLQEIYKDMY
Chain of Estrogen receptor (Homo sapiens) (P03372 whole entry, looked up): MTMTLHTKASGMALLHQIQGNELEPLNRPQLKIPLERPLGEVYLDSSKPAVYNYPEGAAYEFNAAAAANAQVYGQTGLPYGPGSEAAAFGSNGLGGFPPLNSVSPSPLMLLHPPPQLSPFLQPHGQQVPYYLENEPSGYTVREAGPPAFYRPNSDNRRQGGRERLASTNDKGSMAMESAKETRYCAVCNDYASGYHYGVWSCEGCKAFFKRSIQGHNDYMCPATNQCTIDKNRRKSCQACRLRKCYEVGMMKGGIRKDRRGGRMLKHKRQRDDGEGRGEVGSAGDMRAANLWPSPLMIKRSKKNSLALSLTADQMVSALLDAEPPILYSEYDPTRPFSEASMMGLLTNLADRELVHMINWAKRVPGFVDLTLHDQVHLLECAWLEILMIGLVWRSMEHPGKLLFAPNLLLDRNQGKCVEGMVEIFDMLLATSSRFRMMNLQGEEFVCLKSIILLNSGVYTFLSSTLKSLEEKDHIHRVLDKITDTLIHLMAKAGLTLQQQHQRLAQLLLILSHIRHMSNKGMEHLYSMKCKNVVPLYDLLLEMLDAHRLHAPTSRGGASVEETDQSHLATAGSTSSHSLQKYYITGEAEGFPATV
Chain of Glucocorticoid receptor (Homo sapiens) (P04150 whole entry, looked up): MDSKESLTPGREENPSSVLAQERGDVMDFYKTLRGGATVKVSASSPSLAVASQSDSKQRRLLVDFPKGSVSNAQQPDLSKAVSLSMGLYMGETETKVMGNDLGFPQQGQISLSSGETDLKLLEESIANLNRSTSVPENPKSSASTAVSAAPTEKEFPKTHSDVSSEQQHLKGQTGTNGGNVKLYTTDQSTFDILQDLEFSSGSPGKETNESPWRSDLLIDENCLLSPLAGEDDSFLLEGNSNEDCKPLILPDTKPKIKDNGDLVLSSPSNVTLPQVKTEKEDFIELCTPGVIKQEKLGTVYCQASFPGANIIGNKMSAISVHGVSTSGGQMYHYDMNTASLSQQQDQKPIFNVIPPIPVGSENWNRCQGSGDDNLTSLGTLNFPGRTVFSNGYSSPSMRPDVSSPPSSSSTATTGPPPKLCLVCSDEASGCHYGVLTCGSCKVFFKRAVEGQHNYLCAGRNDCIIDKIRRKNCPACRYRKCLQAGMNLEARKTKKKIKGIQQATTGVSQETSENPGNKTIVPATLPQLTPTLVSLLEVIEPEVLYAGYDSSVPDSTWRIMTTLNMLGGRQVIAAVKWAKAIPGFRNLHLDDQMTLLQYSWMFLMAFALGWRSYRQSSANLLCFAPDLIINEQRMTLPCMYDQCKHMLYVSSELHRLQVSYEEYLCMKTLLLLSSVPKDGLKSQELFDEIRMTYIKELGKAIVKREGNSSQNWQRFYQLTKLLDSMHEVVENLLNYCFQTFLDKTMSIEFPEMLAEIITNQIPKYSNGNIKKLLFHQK
Chain of Vitamin D3 receptor (Homo sapiens) (P11473 whole entry, looked up): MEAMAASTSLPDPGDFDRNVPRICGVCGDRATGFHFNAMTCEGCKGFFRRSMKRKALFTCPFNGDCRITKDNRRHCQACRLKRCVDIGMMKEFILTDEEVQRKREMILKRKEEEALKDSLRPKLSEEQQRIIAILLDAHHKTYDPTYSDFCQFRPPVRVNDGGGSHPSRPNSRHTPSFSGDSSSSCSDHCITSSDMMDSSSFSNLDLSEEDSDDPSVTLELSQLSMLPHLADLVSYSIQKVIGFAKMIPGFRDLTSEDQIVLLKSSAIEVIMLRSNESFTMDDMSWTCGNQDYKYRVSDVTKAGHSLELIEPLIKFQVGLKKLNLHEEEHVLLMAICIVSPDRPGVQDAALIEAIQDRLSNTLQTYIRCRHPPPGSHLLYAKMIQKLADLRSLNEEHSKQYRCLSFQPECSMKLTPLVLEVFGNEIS
Chain of Peroxisome proliferator-activated receptor gamma (Homo sapiens) (P37231 whole entry, looked up): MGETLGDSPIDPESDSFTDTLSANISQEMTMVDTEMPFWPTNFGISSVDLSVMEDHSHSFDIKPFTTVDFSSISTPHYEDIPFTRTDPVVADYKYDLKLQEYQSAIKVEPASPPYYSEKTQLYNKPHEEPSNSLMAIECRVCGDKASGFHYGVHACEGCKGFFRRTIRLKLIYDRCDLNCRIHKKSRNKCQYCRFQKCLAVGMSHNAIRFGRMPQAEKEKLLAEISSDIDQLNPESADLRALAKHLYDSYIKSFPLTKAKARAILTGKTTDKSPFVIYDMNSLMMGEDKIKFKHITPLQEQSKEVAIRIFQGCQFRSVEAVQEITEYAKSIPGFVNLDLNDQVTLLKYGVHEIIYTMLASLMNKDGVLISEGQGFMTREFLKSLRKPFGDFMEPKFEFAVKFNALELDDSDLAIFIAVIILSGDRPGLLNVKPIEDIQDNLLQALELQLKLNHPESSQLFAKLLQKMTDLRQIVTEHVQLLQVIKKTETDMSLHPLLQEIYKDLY
Chain of Bile acid receptor (Homo sapiens) (Q96RI1 whole entry, looked up): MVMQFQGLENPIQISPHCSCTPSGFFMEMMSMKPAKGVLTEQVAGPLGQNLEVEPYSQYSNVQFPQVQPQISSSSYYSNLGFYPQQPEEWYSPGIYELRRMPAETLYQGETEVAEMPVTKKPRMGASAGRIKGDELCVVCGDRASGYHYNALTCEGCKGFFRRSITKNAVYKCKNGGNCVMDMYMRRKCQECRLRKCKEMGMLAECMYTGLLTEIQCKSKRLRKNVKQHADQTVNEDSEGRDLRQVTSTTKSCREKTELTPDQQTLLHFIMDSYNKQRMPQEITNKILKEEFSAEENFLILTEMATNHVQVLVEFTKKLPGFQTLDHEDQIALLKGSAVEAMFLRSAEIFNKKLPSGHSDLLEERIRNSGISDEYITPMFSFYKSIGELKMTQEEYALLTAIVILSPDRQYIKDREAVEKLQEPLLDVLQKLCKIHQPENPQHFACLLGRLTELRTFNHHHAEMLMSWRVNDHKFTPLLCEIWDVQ

For `COc1ccc(N)c(C)c1`, the Potency result in [1], in assay [2], in assay [3], in [5], in [6] and in [9] was “inactive” each time. Also, the Potency result in [12] was “inactive”. In addition, the compound was classed as inactive in assay [4], in assay [7], in [8], in assay [10], in assay [13] and in [14]. Also, the max response in [11] was -12.2%.

Regarding `Cc1ccc(C)c(N)c1`, the Potency result in assay [1], in assay [2], in [3], in assay [5], in [6] and in assay [9] was “inactive” in each case. In addition, the compound was classed as inactive in assay [7], in assay [8], in assay [10], in assay [16], in [17] and in assay [13]. For the same compound, the compound was called inactive in assay [14]. In addition, in assay [15], the activation was -8.67% (inactive). In assay [11], the max response worked out at 30.9%.

On to `Cc1ccccc1C#N`, for which the Potency entry in assay [1], in [3], in [5], in [6], in assay [9] and in [12] was “inactive” each time. Besides, the outcome in assay [4], in [7], in assay [8], in assay [10], in assay [17] and in assay [13] was inactive. Moreover, the outcome in [14] was inactive. Moreover, in assay [11], the max response is -5.92%.

Take `CC(C)(c1cc(Br)c(OCC(Br)CBr)c(Br)c1)c1cc(Br)c(OCC(Br)CBr)c(Br)c1` (stereo not given): the Potency entry in assay [1], in [2], in [3], in [5], in [6] and in assay [9] was “inactive” each time. The Potency result in assay [12] is “inactive”. For the same compound, the result in [7], in [8], in [16], in [17], in [13] and in [14] was inactive. Moreover, in assay [15], the activation is 11.6% (inactive). Moreover, the max response in assay [11] is -13.7%.

For the compound `CCCCCCC(=O)O`, the Potency result in [1], in assay [2], in assay [3], in assay [5], in assay [6] and in assay [9] was “inactive” throughout. The Potency entry in assay [12] was “inactive”. For the same compound, the call in assay [4], in [7], in assay [8], in assay [10], in assay [13] and in [14] was inactive. Moreover, in assay [15], the activation is 2.07% (inactive). In assay [11], the max response was -11.6%.

For `CC(=O)c1cccc([N+](=O)[O-])c1`, the Potency result in assay [1], in assay [2], in assay [3], in [5], in assay [6] and in assay [9] was “inactive” throughout. Moreover, the call in assay [4], in assay [7], in assay [8], in [10], in [16] and in assay [17] was inactive. Also, the call in [13] and in assay [14] was inactive. In addition, the activation in [15] was 1.38% (inactive). Moreover, the max response in [11] turned out to be 13.5%.

`Nc1cc(Cl)c(N)c(Cl)c1`: the Potency result in [1], in [2], in assay [3], in assay [5], in assay [6] and in assay [9] was “inactive” each time. The Potency result in assay [12] is “inactive”. Besides, the call in [4], in [7], in [8], in assay [10], in assay [17] and in assay [18] was inactive. The compound was called inactive in assay [13] and in assay [14]. Besides, in [15], the activation is 0.447% (inactive). In [11], the max response was found to be 7.4%.

Regarding `CC(=O)Nc1ccccc1C`, the Potency entry in assay [1], in [2], in assay [3], in assay [5], in assay [6] and in assay [9] was “inactive” in each case. Moreover, the Potency result in [12] is “inactive”. Further, the compound was called inactive in assay [4], in assay [7], in [8], in assay [16], in assay [17] and in assay [18]. Moreover, the call in [13] and in assay [14] was inactive. For the same compound, the activation in assay [15] was -4.6% (inactive). The max response in assay [11] was found to be 8.94%.

`Nc1cccc(C(F)(F)F)c1`: the Potency result in [1], in [3], in assay [5], in assay [6], in [9] and in assay [12] was “inactive” throughout. The compound was called inactive in assay [4], in assay [7], in assay [8], in assay [10] and in assay [17]. In addition, the max response in [11] was 14.1% and 46.7%.
